Assay outcomes as filed in PubChem.
Hits are enriched below; roughly 2.6% of the tested compounds scored in any of these assays.
GLP-1R inv ag: qHTS of GLP-1 Receptor Inverse Agonists (Inhibition Mode). Glucagon-like peptide 1 receptor (Homo sapiens), P43220. HEK293 GLP-1R CRE-luciferase, luminescence, 24 h; GLP-1R form is constitutively active. Potency, µM (highest dose often 38.3 µM), actives largely listed as inhibitors. actives 1.6% (n = 410,000); note: nearly all actives have a fitted effect of over 55% in size
Target sequence (P43220 whole entry, looked up): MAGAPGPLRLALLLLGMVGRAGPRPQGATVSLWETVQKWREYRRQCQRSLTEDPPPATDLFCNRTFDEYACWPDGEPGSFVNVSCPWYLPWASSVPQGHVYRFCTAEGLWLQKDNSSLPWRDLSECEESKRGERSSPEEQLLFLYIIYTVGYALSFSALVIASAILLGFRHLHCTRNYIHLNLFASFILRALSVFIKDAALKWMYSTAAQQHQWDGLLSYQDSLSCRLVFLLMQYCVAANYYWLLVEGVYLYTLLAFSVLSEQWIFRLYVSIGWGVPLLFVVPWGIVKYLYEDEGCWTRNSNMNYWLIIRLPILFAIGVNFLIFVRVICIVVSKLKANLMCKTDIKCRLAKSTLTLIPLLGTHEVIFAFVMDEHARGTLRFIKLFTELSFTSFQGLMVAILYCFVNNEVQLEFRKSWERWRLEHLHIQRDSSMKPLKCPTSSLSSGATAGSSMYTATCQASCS
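Constitutively active GLP-1R drives a cAMP-responsive luciferase in stably transfected HEK293 cells; test compounds are added after overnight (12 h) attachment and left 24 hr, and signal loss in luminescence marks inhibition.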
GLP1R ag: qHTS of GLP-1 Receptor Agonists; HEK293 GLP-1R CRE-luciferase, luminescence, 4-6 h; cells express a hypersensitive GLP-1R form; Potency, µM (highest dose often 45.6 µM), usual class: activators; actives 0.007% (n = 380,000); AID 624172, 2012
BRCA1 expr act: qHTS Assay to Identify Small Molecule Activators of BRCA1 Expression. MCF7-BRCA1-FFLuc reporter, luminescence, 48 h; response scale: scaled: vehicle 0%, 10 µM genistein 100%. Potency, µM (series often up to 46.1 µM), hits mostly activators. actives 1.1% (n = 380,000). AID 624202, 2012; note: nearly all actives have a fitted effect of over 80% in size
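Compounds are tested at multiple concentrations on MCF7 BRCA1-luciferase reporter cells seeded at 2000 per well; after 48 h, a single luminescence end-point is taken and curves fitted to the normalized data.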
HEK293 tox: qHTS of GLP-1 Receptor Inverse Agonists: Cytotox Screen. Potency, µM (top dose mostly 38.3 µM), usual class: inhibitors. HEK293 cAMP-luciferase reporter cells, luminescence, 24 h. AID 624418, 2012. actives 0.13% (n = 410,000);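 note: loss of luciferase light is scored as toxicity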
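Here, cytotoxicity is scored as loss of luminescence. The MLSMR collection was tested on cells seeded in medium containing 10% Nu serum, with a 24 hr compound exposure preceded by 12 hours of culture.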
Large screens that a line does not name were inactive. Calls come from the whole dose curve; as a rule, active = well fitted curve in the direction sought with a large enough effect; inconclusive = small, poorly fitted or top-dose-only effect, or another doubt; inactive = no such curve, though single readings can be large; an effect the other way counts as inactive or inconclusive.

O=S(=O)(c1ccc(Cl)c(NC(=S)N/N=C/c2ccc(O)cc2)c1)N1CCOCC1	GLP-1R inv ag inconclusive, HEK293 tox 10µM
CN(C)CC(C(=O)Cc1ccccc1)c1ccccc1 (centres undefined)	GLP-1R inv ag 5.01µM, HEK293 tox inconclusive
CC12CCC3c4ccc(O)c([N+](=O)[O-])c4CCC3C1CCC2=O (centres undefined)	none
COc1cc(Cl)c(C)cc1NC(=O)CCCn1c(=O)oc2ccccc21	GLP-1R inv ag inconclusive
COc1ccc(CNC(=O)Cn2c(SCC(=O)Nc3ccc(C)c(C)c3)nc3ccccc32)cc1	GLP-1R inv ag inconclusive (no result: GLP1R ag, BRCA1 expr act)
COc1cccc(C(=O)C2CCCN(Cc3ccccn3)C2)c1 (centres undefined)	GLP-1R inv ag inconclusive, HEK293 tox inconclusive
O=[N+]([O-])c1ccc(Sc2n[nH]c(-c3ccc(Cl)cc3Cl)n2)nc1	HEK293 tox inconclusive
CC(C)CCOP(=O)(c1ccc(N(C)C)cc1)C(O)c1ccc(Cl)cc1Cl (centres undefined)	GLP-1R inv ag 6.31µM, HEK293 tox inconclusive
Cc1cccc(N(CC(=O)NCCSc2ccc(Cl)cc2)S(=O)(=O)c2ccccc2)c1C	GLP-1R inv ag 10µM (no result: GLP1R ag, BRCA1 expr act)
FC(F)(F)c1ccc(NC(=S)NCc2ccccc2)cc1	GLP-1R inv ag inconclusive, HEK293 tox inconclusive
CC1=NNC(=O)/C1=C\c1cn(-c2ccccc2)nc1-c1ccccc1	GLP-1R inv ag inconclusive, HEK293 tox inconclusive
CCCCCCOc1ccc(CN2CCN(CCO)CC2)cc1	GLP-1R inv ag 2.5µM
C[C@]12CC[C@H](N)CC1=CCC1C2CC[C@@]2(C)C1CC[C@@H]2O (some centres undefined)	GLP-1R inv ag inconclusive, HEK293 tox inconclusive
CC(C)=CCc1c(O)cc2c(c1O)C(=O)CC(c1ccc(O)cc1)O2 (centres undefined)	GLP-1R inv ag 12.6µM
O=C(COc1ccc2ccccc2c1)N1CCN(Cc2c[nH]c3ccccc23)CC1	GLP-1R inv ag 11µM
COC(=O)C1=C(c2ccc(-c3ccccc3)c(F)c2)C[C@@H]2CC[C@H]1N2C(=O)N1CCCCC1	GLP-1R inv ag 11.2µM
Cc1cc(C)c(C)c(S(=O)(=O)N2CCC(C(=O)N(C)Cc3nc4ccccc4c(=O)[nH]3)CC2)c1C	GLP-1R inv ag inconclusive, HEK293 tox inconclusive
COC(=O)C1=C(c2ccc(OCc3ccccc3)cc2)C[C@@H]2CC[C@H]1N2C(=O)NCc1ccc(C(C)(C)C)cc1	GLP-1R inv ag 4.47µM
Oc1ccc2c3c1O[C@H]1[C@@H](O)C=CC4[C@@H](C2)NCC[C@@]341 (some centres undefined)	none (no result: GLP-1R inv ag, BRCA1 expr act, HEK293 tox)
Cc1ccc(C(C#N)=Cc2ccc3c(c2)OCO3)cc1	GLP-1R inv ag 10µM, BRCA1 expr act inconclusive
COc1ccc(NC2=NCC(Cc3ccc(Br)cc3)S2)cc1 (centres undefined)	GLP-1R inv ag inconclusive, HEK293 tox inconclusive
c1ccc(Nc2c3c(nc4ccccc24)CCC3)cc1	GLP-1R inv ag 11.2µM, HEK293 tox inconclusive
CC(C)C[C@H]1CN=C(Nc2ccccc2)N1CC1CCC(C(C)(C)C)CC1 (some centres undefined)	GLP-1R inv ag inconclusive, HEK293 tox inconclusive
CCNC(C)Cc1ccc2c(c1)OCO2 (centres undefined)	none (no result: GLP-1R inv ag, BRCA1 expr act, HEK293 tox)
COc1cccc(-c2nc3c(C#N)c[nH]n3c2NC2CCCCC2)c1OC	HEK293 tox inconclusive (no result: GLP1R ag, BRCA1 expr act)
CN(C)c1nc(OCCNC(=O)COc2ccc(Cl)cc2Cl)nc(N2CCCCC2)n1	none
O=C(COc1ccc(Cl)cc1)N(c1ccccc1Cl)C1CN2CCC1CC2 (centres undefined)	GLP-1R inv ag 2.51µM, HEK293 tox inconclusive
CC1Oc2cc3c(-c4c(O)cc(O)c5c(O)c6c(cc45)OC(C)C(C)C6=O)c(O)cc(O)c3c(O)c2C(=O)C1C (centres undefined)	GLP-1R inv ag 12.6µM, HEK293 tox inconclusive
CN(C)C(=O)O/N=C(\N)COc1ccc(C(C)(C)C)cc1	GLP-1R inv ag inconclusive, HEK293 tox 3.2µM
C[C@H]1[C@@H]2Cc3ccc(O)cc3[C@]1(C)CCN2C	none (no result: GLP-1R inv ag, BRCA1 expr act, HEK293 tox)
S=C(SSC(=S)N1CCCCC1)N1CCCCC1	none (no result: GLP-1R inv ag, BRCA1 expr act, HEK293 tox)
COc1ccc(C(C)NCCC(c2ccc(OC(C)C)cc2)c2ccccc2OC)cc1 (centres undefined)	GLP-1R inv ag inconclusive, HEK293 tox inconclusive
COCCCNC(=O)c1cc(C(=O)c2c(-c3c(Cl)cccc3Cl)noc2C)c[nH]1	GLP-1R inv ag inconclusive, HEK293 tox inconclusive
